In PubChem BioAssay (EPA / NIEHS) one finds AC50 and outcome data, which are given here for 39 molecules.

The AC50 is the concentration at which the activity in the assay is half-maximal.

Values joined by “and” are separate entries in the source; they are usually repeats but may differ in a detail not shown here. Equal entries are not always repeated. Inconclusive results are not listed. Active and inactive are the calls of the source. How the source made its calls: active means hit-call score of the fitted dose curve at least 0.9, where 1 is the maximum; inconclusive means response in the unintended direction; inactive means score below 0.9.

A short description of assay [1]: STM_H9_NormalizedViability: Cytotoxicity Assessment at 120 hours in the Stemina devTOX quickPredict H9 human embryonic stem cell (hESC)-based Assay (AID 2283784). In short, it runs like this: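 Here, H9 cells received test compound with daily medium renewal. Each plate included methotrexate references (1uM, 5 nM), 0.1% DMSO and media blanks; CellTiter-Fluor RFU was normalized to DMSO.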

A short description of assay [2]: ATG_M_06_XSP2: Attagene TRANS-FACTORIAL Multi-Species (XSP2) HepG2 Assay for M06 Transcription Factor (Internal Marker) (AID 2283811).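 Further: hits are increases in signal above the DMSO baseline.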 A digest of the protocol: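 Readout: fluorescent reporter-mRNA peaks by capillary electrophoresis after RT-PCR and HpaI digest, scored upward relative to DMSO. Transfected HepG2, 24 h chemical exposure, with 3 nM 6-alpha-fluorotestosterone and 1.5 nM norgestrel added.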

Assay [3] has as its target GAL4 Transcription Factor (Internal Marker), GAL4 (gene 855828) (UniProt P04386). The assay is described as follows: ATG_GAL4_XSP2: Attagene TRANS-FACTORIAL Multi-Species (XSP2) HepG2 Assay for GAL4 Transcription Factor (Internal Marker) (AID 2283814).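 Further: GAL4 reporter mRNA background control in MRTU transfected cells not a receptor target.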 A digest of the protocol: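 Background-control readout: gain-of-signal fitted against DMSO. After 24 h exposure of transfected HepG2 (MRTU, GAL4-UAS reporters; 3 nM 6-alpha-fluorotestosterone, 1.5 nM norgestrel present), transcripts quantified by RT-PCR and capillary electrophoresis fluorescence.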

The nature of assay [4]: ACEA_AR_antagonist_AUC_viability: ACEA Biosciences xCELLigence Real-Time Cell Analysis on Androgen Receptor Antagonism for Viability (AID 2283776).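 Further: 22Rv1 human prostate cancer cells growing on impedance electrode plates; area under impedance growth curve at 80 h after dosing as viability; hits lower the growth signal relative to DMSO meaning cytotoxicity.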 A digest of the protocol: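 Real-time electrical impedance tracks 22Rv1 proliferation after continuous compound exposure (top 100 uM final, 1:4 steps, 8 concentrations). The 80 h area-under-curve serves as the cytotoxicity readout relative to DMSO.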

Assay [5] can be described thus: ACEA_ER_AUC_viability: ACEA Biosciences xCELLigence Real-Time Cell Analysis on Estrogen Receptor Agonism for Viability (AID 2283782).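 Further: hit means loss of impedance signal meaning reduced cell growth or viability.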 In short, it runs like this:
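Read-out: real-time electrical impedance (RT-CES) area under curve, loss of signal taken as reduced viability, normalized to DMSO baseline. T-47D cells, charcoal-stripped serum medium, compounds up to 100 uM final, continuous exposure, 80 h.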

Assay [6] has as its target AR (gene 367) (UniProt P10275). The assay is described as follows: ACEA_AR_agonist_80hr: ACEA Biosciences xCELLigence Real-Time Cell Analysis on Androgen Receptor Agonism for Proliferation (AID 2283783).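 Further: hits increase impedance growth signal above DMSO baseline.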 A digest of the protocol:
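Impedance (RT-CES) growth signal at 80 h post-dose; 22Rv1 cells, 8-pt 1:4 series, top 100 uM final, DMSO ≤0.5%; duplicate plates; gain-of-signal fit relative to DMSO baseline.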

Assay [7] addresses AR (gene 367) (UniProt P10275). The assay is described as follows: ACEA_AR_antagonist_80hr: ACEA Biosciences xCELLigence Real-Time Cell Analysis on Androgen Receptor Antagonism for Proliferation (AID 2283787).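 Further: 22Rv1 human prostate cancer cells with growth followed by electrical impedance; hits lower the impedance growth signal relative to DMSO.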 A digest of the protocol:
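Measures real-time proliferation of 22Rv1 prostate cancer cells by electrode impedance at 80 hours after dosing. Test articles ran at eight concentrations (1:4 steps, top 100 uM final) in biological duplicate.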

A short description of assay [8]: ACEA_AR_agonist_AUC_viability: ACEA Biosciences xCELLigence Real-Time Cell Analysis on Androgen Receptor Agonism for Viability (AID 2283775).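 On AC50: viability read 80 hours after compound addition.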 In short, it runs like this:
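Viability endpoint from xCELLigence impedance in 22Rv1 prostate cells at 80 h. Eight-point series, 100 uM maximum final.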

The subject of assay [9] is turtle Estrogen Receptor (ERa), gene 101933533. The assay is described as follows: ATG_trERa_XSP2: Attagene TRANS-FACTORIAL Multi-Species (XSP2) HepG2 Assay for turtle Estrogen Receptor (ERa) (AID 2283812).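 Further: actives raise reporter signal above DMSO so AC50 reflects agonist activity.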 A digest of the protocol:
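Readout is reporter mRNA quantified by RT-PCR with capillary electrophoresis after 24 h compound exposure, increase relative to DMSO. Uses transiently transfected human HepG2 liver cells carrying a chimeric turtle ERa-Gal4 receptor driving GAL4-UAS reporters.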

The target of assay [10] is Estrogen receptor beta (Homo sapiens) (UniProt Q92731). The assay is described as follows: ATG_hERb_XSP2: Attagene TRANS-FACTORIAL Multi-Species (XSP2) HepG2 Assay for human Estrogen Receptor (ERb) (AID 2283813).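 Further: actives raise reporter mRNA above DMSO so AC50 reflects agonist induction.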 In short, it runs like this:
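Transient TRANS reporter system in HepG2: after 24 h of chemical, RNA is reverse-transcribed, reporter cDNA amplified, FAM-labelled and sized by capillary electrophoresis. Induction of the human ERb-Gal4 reporter is measured relative to DMSO.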

Chain of AR (gene 367) (P10275 whole entry, looked up): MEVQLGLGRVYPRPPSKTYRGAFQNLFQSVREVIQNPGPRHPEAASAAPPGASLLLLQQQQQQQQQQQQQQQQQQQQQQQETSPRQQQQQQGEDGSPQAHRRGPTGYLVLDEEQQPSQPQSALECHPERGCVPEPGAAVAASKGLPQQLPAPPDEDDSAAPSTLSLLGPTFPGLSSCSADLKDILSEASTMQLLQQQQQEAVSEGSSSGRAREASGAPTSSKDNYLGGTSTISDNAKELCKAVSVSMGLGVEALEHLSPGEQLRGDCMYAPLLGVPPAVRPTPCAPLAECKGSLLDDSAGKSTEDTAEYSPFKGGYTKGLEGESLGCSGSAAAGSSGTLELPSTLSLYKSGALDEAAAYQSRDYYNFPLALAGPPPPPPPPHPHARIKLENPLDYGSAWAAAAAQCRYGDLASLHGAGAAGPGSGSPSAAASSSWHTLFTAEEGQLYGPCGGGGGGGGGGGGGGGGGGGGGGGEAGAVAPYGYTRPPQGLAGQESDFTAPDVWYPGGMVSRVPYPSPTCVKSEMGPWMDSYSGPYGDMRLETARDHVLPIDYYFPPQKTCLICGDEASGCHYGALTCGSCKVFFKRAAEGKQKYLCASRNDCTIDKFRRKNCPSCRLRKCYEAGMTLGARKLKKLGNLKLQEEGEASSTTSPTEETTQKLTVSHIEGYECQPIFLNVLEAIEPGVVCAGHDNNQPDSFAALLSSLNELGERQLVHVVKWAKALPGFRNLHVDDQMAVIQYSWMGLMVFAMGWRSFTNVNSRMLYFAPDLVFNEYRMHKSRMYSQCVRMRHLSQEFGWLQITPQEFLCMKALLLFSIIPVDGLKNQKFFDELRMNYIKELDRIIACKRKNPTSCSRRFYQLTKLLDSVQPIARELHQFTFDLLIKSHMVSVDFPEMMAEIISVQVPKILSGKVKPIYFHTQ
Chain of Estrogen receptor beta (Homo sapiens) (Q92731 whole entry, looked up, the tested form may be a part): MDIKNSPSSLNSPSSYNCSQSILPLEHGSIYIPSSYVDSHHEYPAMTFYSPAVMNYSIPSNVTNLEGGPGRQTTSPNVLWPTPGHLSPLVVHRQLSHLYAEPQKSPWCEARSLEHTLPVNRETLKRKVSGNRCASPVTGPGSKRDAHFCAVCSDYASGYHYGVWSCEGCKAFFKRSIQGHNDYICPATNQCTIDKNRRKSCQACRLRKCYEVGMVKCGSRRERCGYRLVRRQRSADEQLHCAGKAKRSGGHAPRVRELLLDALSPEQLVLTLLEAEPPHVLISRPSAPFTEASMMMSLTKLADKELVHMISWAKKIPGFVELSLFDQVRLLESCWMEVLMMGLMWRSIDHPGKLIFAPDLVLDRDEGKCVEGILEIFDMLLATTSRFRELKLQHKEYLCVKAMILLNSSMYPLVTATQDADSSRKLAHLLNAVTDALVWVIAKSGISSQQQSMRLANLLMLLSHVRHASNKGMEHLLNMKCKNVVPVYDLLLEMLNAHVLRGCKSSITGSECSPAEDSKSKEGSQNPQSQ
Chain of GAL4 Transcription Factor (Internal Marker), GAL4 (gene 855828) (P04386 whole entry, looked up, the tested form may be a part): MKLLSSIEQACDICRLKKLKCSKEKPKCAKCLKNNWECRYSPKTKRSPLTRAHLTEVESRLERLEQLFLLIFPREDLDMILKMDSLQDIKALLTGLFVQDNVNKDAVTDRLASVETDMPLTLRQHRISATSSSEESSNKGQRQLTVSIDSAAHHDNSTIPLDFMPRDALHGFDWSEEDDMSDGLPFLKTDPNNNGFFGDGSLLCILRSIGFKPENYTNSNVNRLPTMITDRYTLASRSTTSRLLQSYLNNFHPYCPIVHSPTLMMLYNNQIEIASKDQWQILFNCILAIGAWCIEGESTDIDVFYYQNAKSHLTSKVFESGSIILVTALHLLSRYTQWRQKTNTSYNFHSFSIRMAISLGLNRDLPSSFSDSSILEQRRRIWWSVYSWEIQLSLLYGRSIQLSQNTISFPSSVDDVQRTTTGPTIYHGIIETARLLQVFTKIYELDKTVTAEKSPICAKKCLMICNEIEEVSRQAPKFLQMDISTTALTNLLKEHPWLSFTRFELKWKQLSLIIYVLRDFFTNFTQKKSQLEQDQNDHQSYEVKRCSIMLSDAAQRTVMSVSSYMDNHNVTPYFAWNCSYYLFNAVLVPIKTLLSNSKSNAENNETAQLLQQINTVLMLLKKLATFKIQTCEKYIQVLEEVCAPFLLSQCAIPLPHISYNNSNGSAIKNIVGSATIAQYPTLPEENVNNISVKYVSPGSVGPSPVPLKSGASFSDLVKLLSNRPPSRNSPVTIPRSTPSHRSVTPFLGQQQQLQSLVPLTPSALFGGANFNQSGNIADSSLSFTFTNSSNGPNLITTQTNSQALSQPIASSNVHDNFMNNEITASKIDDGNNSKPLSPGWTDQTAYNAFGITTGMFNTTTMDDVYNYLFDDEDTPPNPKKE

Regarding `CN(C)C(=S)S`, the half-maximal activity concentration (AC50) in assay [1] is 29.2 µM (active).

Regarding `CC(C)O.CC(C)O.OCCN(CCO)CCO.OCCN(CCO)CCO.[Ti]`, the outcome in assay [1] was inactive.

`CC(O)(CS(=O)(=O)c1ccc(F)cc1)C(=O)Nc1ccc(C#N)c(C(F)(F)F)c1` (stereo not given): in [2], the outcome was inactive.

Regarding `Oc1cc(Cl)c(Cl)cc1Cl`, in [3], the outcome was inactive.

On to `O=C(CBr)c1ccc(O)cc1`, for which the molecule was called inactive in assay [4].

For the molecule `N#CCCC(Br)(C#N)CBr` (stereo not given), in [4], the molecule was classed as inactive. Also, the concentration at half-maximal activity (AC50) is 10.9 µM (active) in [5] and 95.3 µM (active) in [1].

For the molecule `CCOC(=O)c1ccccc1S(=O)(=O)NC(=O)Nc1nc(Cl)cc(OC)n1`, the molecule was called inactive in assay [5].

With `O=S1(=O)OC(c2cc(Br)c(O)c(Br)c2)(c2cc(Br)c(O)c(Br)c2)c2ccccc21`, the molecule was called inactive (in assay [4]; in assay [5]; with AR (gene 367) [6]; in the assay with AR (gene 367) [7]).

`N#Cc1ccccc1Cl`: the call in assay [5] was inactive.

On to `ClCc1ccccc1CCl`, for which the AC50 in [5] was 29.6 µM (active).

In the case of `CCC[CH2][Sn]([CH2]CCC)([CH2]CCC)[CH2]CCC`, the AC50 in assay [4] was 29.9 µM (active).

`COC(=O)Nc1cccc(OC(=O)Nc2cccc(C)c2)c1`: in assay [4], the result was inactive.

With `CC1(C)[C@H](C(=O)O[C@H](C#N)c2cccc(Oc3ccccc3)c2)[C@@H]1/C=C(\Cl)C(F)(F)F`, in [5], the AC50 is 42.5 µM (active).

As to `O=c1oc2ccccc2c(O)c1C(CC(O)c1ccc(-c2ccc(Br)cc2)cc1)c1ccccc1` (stereo not given), the half-maximal activity concentration (AC50) in [5] was 22.7 µM (active).

Consider `O=[N+]([O-])c1ccc(Cl)c([N+](=O)[O-])c1`, for which the AC50 is 22.3 µM (active) in assay [8], 16.5 µM (active) in assay [1] and 24.8 µM (active) with AR (gene 367) [7]. Further, the molecule was classed as inactive in the assay with AR (gene 367) [6].

For the molecule `CC(C)=CC1C(C(=O)OCc2cccc(Oc3ccccc3)c2)C1(C)C` (stereo not given), the molecule was called inactive in assay [4] and in [5].

Consider `CC(C)[C@H](C(=O)OC(C#N)c1cccc(Oc2ccccc2)c1)c1ccc(OC(F)F)cc1` (stereo not given in full), for which the AC50 in [5] was 38 µM (active).

With `CCN(N=O)C(N)=O`, the call in assay [5] was inactive.

Turning to `O=C(N[C@H]1CN2CCC1CC2)c1ccc2c(c1)OCCO2`, the outcome (in assay [4]; in assay [5]; in the assay with AR (gene 367) [6]; in the assay with AR (gene 367) [7]) was inactive.

`O=CCCl`: in assay [4], the molecule was classed as inactive.

As for `CCOP(=S)(OCC)SCS(=O)(=O)C(C)(C)C`, the molecule was called inactive in assay [5].

As to `C=C(C)C(=O)OCCCCOC(=O)C(=C)C`, the AC50 in [5] is 30.7 µM (active).

In the case of `O=NN1CCCCCCC1`, the call in [5] was inactive.

On to `CCCSP(=S)(OCC)Oc1ccc(SC)cc1` (stereo not given), for which the molecule was classed as inactive in assay [8] and in assay [5].

Regarding `Cc1cc(Cl)ccc1OC(C)C(=O)O` (stereo not given), the call in assay [8] and in assay [5] was inactive.

On to `OCCN(CCO)CCO`, for which the molecule was called inactive in assay [4] and in [1].

`Oc1c(Br)cc(Br)cc1Br`: the result in assay [4] was inactive.

On to `O=S1OC[C@@H]2[C@H](CO1)[C@]1(Cl)C(Cl)=C(Cl)[C@@]2(Cl)C1(Cl)Cl` (stereo not given in full), for which the outcome (in [8]; in [4]; with AR (gene 367) [7]) was inactive.

On to `CNC(=O)O/N=C/C(C)(C)S(C)(=O)=O`, for which the result (in assay [8]; in assay [4]; in the assay with AR (gene 367) [7]) was inactive.

Take `Cc1cccc(OP(=O)(Oc2cccc(C)c2)Oc2cccc(C)c2)c1`: the AC50 in [5] is 17.3 µM (active).

For the molecule `Nc1ncn[nH]1`, the outcome in [8] and in assay [5] was inactive.

As to `Cc1cc(Cl)ccc1OCCCC(=O)O`, the call (in [8]; in assay [4]; in the assay with AR (gene 367) [7]) was inactive.

With `CCOP(=S)(OCC)O/N=C(\C#N)c1ccccc1`, the result in [8], in [2], in assay [10] and in [3] was inactive. In assay [9], the AC50 is 7.97 µM (active) and 2.27 µM (active).

With `CCCCCCCCCCBr`, in assay [5], the outcome was inactive.

`Cc1cc(Cl)ccc1O`: the result in [4] was inactive.

On to `O=C(NC(=O)c1c(F)cccc1F)Nc1ccc(Cl)cc1`, for which the molecule was called inactive in assay [4].

For `O=C(CCl)NCO`, the molecule was classed as inactive in assay [5].

Turning to `O=C(O)COc1cc(Cl)c(Cl)cc1Cl`, the call with AR (gene 367) [6] was inactive.

On to `[Cl][Sn]([c]1ccccc1)([c]1ccccc1)[c]1ccccc1`, for which the call in assay [2] was inactive.
